# Many of the other results were omitted from the sample, so the strongest signals are more common in it than they were.
# B1: Als3-41 (Candida albicans) (protein)
# chain: KTITGVFNSFNSLTWSNAATYNYKGPGTPTWNAVLGWSLDGTSASPGDTFTLNMPCVFKFTTSQTSVDLTAHGVKYATCQFQAGEEFMTFSTLTCTVSNTLTPSIKALGTVTLPLAFNVGGTGSSVDLEDSKCFTAGTNTVTFNDGGKKISINVDFERSNVDPKGYLTDSRVIPSLNKVSTLFVAPQCANGYTSGTMGFANTYGDVQIDCSNIHVGITKGLNDWNYPVSSESFSYTKTCSSNGIFITYKNVPAGYRPFVDAYISATDVNSYTLSYANEYTCAGGYWQRAPFTLRWTGYRNSDAGSNGIVIVATTRTVTDSTTAVTTLPFDPNRDKTKTIEILKPIPTTTITTSYVGVTTSYLTKTAPIGETATVIVD
# Legend:
# Assay in all cases: glycan array binding signal (z-score within array); higher = stronger binding
# Conditions in all cases: glycan notation: IUPAC condensed, linker removed
# [1] = target: GlcNAc(b1-3)Gal(b1-4)GlcNAc(b1-3)Gal(b1-4)GlcNAc(b1-3)Gal(b1-4)GlcNAc(b1-2)Man(a1-3)[GlcNAc(b1-3)Gal(b1-4)GlcNAc(b1-3)Gal(b1-4)GlcNAc(b1-3)Gal(b1-4)GlcNAc(b1-2)Man(a1-6)]Man(b1-4)GlcNAc(b1-4)[Fuc(a1-6)]GlcNAc
# Method in brief: (§1)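 Arrays were curated from the Consortium for Functional Glycomics database, 3228 in total, and kept only where the protein sequence was available. Binding is expressed as a within-array Z-score. This score was averaged across arrays of the same protein sequence at different concentrations or buffers and across linkers, and negative values can be read as non-binding.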
# GlcNAc(b1-3)Man = target: GlcNAc(b1-3)Man
# Method in brief: as §1
# GlcNAc(b1-4)GlcNAc = target: GlcNAc(b1-4)GlcNAc
# Method in brief: as §1
# Kdn(a2-3)Gal(b1-4)GlcNAc = target: Kdn(a2-3)Gal(b1-4)GlcNAc
# Method in brief: as §1
# [2] = target: Man(a1-2)Man(a1-6)[Man(a1-3)]Man(a1-6)[Man(a1-2)Man(a1-2)Man(a1-3)]Man(b1-4)GlcNAc(b1-4)GlcNAc
# Method in brief: as §1
# Neu5Ac(a2-3)Gal = target: Neu5Ac(a2-3)Gal
# Method in brief: as §1
# [3] = target: Neu5Ac(a2-3)Gal(b1-3)GalNAc(b1-4)[Neu5Ac(a2-3)]Gal(b1-4)Glc
# Method in brief: as §1
# [4] = target: Neu5Ac(a2-3)Gal(b1-4)GlcNAc(b1-2)Man
# Method in brief: as §1
# [5] = target: Neu5Ac(a2-3)Gal(b1-4)GlcNAc(b1-2)Man(a1-3)[Neu5Ac(a2-3)Gal(b1-4)GlcNAc(b1-2)Man(a1-6)]Man(b1-4)GlcNAc(b1-4)[Fuc(a1-6)]GlcNAc
# Method in brief: as §1
# [6] = target: Neu5Ac(a2-3)Gal(b1-4)GlcNAc(b1-3)Gal(b1-4)GlcNAc(b1-3)Gal(b1-4)GlcNAc(b1-2)Man(a1-3)[Neu5Ac(a2-3)Gal(b1-4)GlcNAc(b1-3)Gal(b1-4)GlcNAc(b1-3)Gal(b1-4)GlcNAc(b1-2)Man(a1-6)]GalNAc
# Method in brief: as §1
# [7] = target: Neu5Ac(a2-3)GalNAc(b1-4)GlcNAc
# Method in brief: as §1
# [8] = target: Neu5Ac(a2-6)Gal(b1-4)GlcNAc(b1-2)Man(a1-3)Man(b1-4)GlcNAc(b1-4)GlcNAc
# Method in brief: as §1
# [9] = target: Neu5Ac(a2-6)Gal(b1-4)GlcNAc(b1-2)Man(a1-3)[Man(a1-6)]Man(b1-4)GlcNAc(b1-4)GlcNAc
# Method in brief: as §1
# [10] = target: Neu5Ac(a2-8)Neu5Ac(a2-3)[Gal(b1-3)GalNAc(b1-4)]Gal(b1-4)Glc
# Method in brief: as §1
# [11] = target: Neu5Gc(a2-8)Neu5Gc(a2-6)Gal(b1-4)GlcNAc
# Method in brief: as §1
binder,measurement,setting,value
B1,glycan array binding signal (z-score),[1],1.72
same,glycan array binding signal (z-score),GlcNAc(b1-3)Man,0.501
same,glycan array binding signal (z-score),GlcNAc(b1-4)GlcNAc,1.79
same,glycan array binding signal (z-score),Kdn(a2-3)Gal(b1-4)GlcNAc,-0.355
same,glycan array binding signal (z-score),[2],-0.239
same,glycan array binding signal (z-score),Neu5Ac(a2-3)Gal,-0.322
same,glycan array binding signal (z-score),[3],-0.31
same,glycan array binding signal (z-score),[4],0.213
same,glycan array binding signal (z-score),[5],-0.35
same,glycan array binding signal (z-score),[6],6.54
same,glycan array binding signal (z-score),[7],-0.224
same,glycan array binding signal (z-score),[8],-0.296
same,glycan array binding signal (z-score),[9],-0.268
same,glycan array binding signal (z-score),[10],-0.006
same,glycan array binding signal (z-score),[11],-0.217
